TDP1 block: blocks human tyrosyl-DNA phosphodiesterase 1. Q9NUW8. recombinant TDP1, AlphaScreen DNA substrate cleavage. Potency, µM (doses to about 130 µM), for inactives: top-dose activity change, negative = inhibition, actives largely listed as inhibitors. 350,000 tested, 0.28% active; note: potency is the fitted concentration of half-maximal effect; nearly all actives have a fitted effect of over 40% in size
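AlphaScreen read-out: signal falls as enzyme removes the 3' tyrosine-FITC from a 5'-biotinylated DNA oligo (15 nM, 5 min, RT). Enzyme was E. coli-made recombinant Tdp1 at 1 nM, exposed to compound for 15 min beforehand; beads 10 ug/ml, 10 min.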
Six1-Eya2 inh: inhibitors of human Six1/Eya2 interaction. Q15475+O00167. AID 651725. activity change, % (no concentration beside the values). AlphaScreen GST-Six1/His-Eya2 binding, biochemical; active compounds read low. 360,000 tested, 0.56% active; in the data active = activity change below about -65%; inconclusive = mostly about -30% to -63%
Target sequence (O00167 whole entry, looked up): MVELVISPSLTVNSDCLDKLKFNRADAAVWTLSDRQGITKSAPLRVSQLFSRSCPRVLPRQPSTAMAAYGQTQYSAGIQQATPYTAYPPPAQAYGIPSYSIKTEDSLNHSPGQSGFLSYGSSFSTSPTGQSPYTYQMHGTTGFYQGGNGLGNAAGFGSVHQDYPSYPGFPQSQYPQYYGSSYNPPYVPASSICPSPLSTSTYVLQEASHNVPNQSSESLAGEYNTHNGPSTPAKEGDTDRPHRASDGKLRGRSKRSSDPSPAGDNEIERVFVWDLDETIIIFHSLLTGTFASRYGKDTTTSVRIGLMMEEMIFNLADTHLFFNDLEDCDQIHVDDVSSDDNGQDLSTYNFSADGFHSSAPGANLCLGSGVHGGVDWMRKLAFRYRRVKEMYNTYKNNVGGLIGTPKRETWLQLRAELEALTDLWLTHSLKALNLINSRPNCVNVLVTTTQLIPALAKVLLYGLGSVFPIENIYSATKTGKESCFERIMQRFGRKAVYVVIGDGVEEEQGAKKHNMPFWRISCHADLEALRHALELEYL
Target sequence (Q15475 whole entry, looked up): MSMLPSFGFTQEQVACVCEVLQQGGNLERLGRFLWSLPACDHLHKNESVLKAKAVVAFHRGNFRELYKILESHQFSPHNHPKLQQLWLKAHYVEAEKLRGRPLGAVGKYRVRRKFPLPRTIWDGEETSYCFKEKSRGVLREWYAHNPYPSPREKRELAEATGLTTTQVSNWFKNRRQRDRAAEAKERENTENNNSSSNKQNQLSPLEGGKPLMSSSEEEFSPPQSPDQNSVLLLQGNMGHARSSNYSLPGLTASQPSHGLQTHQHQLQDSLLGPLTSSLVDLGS
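Six1/Eya2 binding was read as AlphaScreen signal after compounds were pinned into GST-Six1 plus His-tagged Eya2 (5X stock 250/500 nM) in pH 8.0 Tris/NaCl/TCEP buffer, beads added, then incubated 1 h, 37 C, dark.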
TDP1 cell CPT: growth inhibition of DT40 Tdp1-/-;hTDP1 cells with camptothecin (screen for TDP1 inhibitors); 420,000 tested, 12% active; chicken DT40 Tdp1-/-;hTDP1 cells + 20 nM CPT, ATP luminescence, 48 h; Potency, µM (highest dose often 46.2 µM), inactives show top-dose activity change, negative = growth inhibition, actives largely listed as inhibitors; note: potency is the fitted concentration of half-maximal effect; nearly all actives have a fitted effect of over 55% in size
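Chicken DT40 Tdp1-/- cells stably complemented with human TDP1 were seeded at 400 cells/well in medium containing 20 nM camptothecin, exposed to pin-transferred compounds, and grown at 37 °C for at least 48 hr. Viability was read as ATP luminescence.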
CtBP-E1A blk: blocks the CtBP interaction with E1A; AlphaScreen GST-E1A/His-CtBP binding, 1536-well; active compounds read low; activity change, % (concentration not given with the values); 340,000 tested, 0.49% active; AID 651724; in the data active = activity change below about -65%; inconclusive = mostly about -30% to -63%
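Homogeneous bead-based format: GST-tagged E1A captured on glutathione donor beads, His-tagged CtBP on nickel acceptor beads; compounds precede bead addition by 2 h at 37 °C.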
IL-1B inflam inh: blocks inflammasome-driven IL-1 beta release; 360,000 tested, 4.7% active; activity change, % at 57.5 µM; THP-1 LPS/ATP IL-1B secretion, AlphaLISA, 16 h; active compounds read low; in the data active = activity change below about -50%; inconclusive = mostly about -30% to -49%
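THP-1 cells pretreated 1 hr with compounds (up to 57.5 uM final), then stimulated with LPS (250 ng/mL final) plus ATP (1.25 mM final); secreted IL-1B measured by AlphaLISA after 16 hr, decreased signal indicating inhibition.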
DT40 TDP1 no CPT: qHTS for Inhibitors of human tyrosyl-DNA phosphodiesterase 1 (TDP1): qHTS in cells in absence of CPT; 420,000 tested, 15% active; AID 686978, 2013; Potency, µM (series often up to 46.2 µM), without a hit: at the top dose activity change, negative = growth inhibition, actives largely listed as inhibitors; DT40 Tdp1-/- hTDP1 cells, no CPT, ATP luminescence, 48 h; note: potency is the fitted concentration of half-maximal effect; nearly all actives have a fitted effect of over 55% in size
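Growth kinetics read by CellTiter-Glo luminescence after ≥48 hr at 37 °C. Cells: DT40 Tdp1-/- stably carrying human TDP1, 400 per well, compound exposure in the absence of CPT (DMSO vehicle).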
Starred values were filed as active, the others as inactive; i = inactive; ? = inconclusive; . = no result given; [ ] = another dose, or the depositor's remark. An excerpt weighted towards active compounds, which were near 18% of everything screened. Unless noted, calls come from the whole dose curve; as a rule, active = well fitted curve in the direction sought with a large enough effect; inconclusive = small, poorly fitted or top-dose-only effect, or another doubt; inactive = no such curve, though single readings can be large; an effect the other way counts as inactive or inconclusive. % is set by controls: 0 for no effect and ±100 for the full control effect.

SMILES	TDP1 block	Six1-Eya2 inh	TDP1 cell CPT	CtBP-E1A blk	IL-1B inflam inh	DT40 TDP1 no CPT
Cn1c2ccccc2c(=O)c2cc(C#Cc3ccccn3)ccc21	.	5	-18%	0	12	?
CCOc1ccc(NC(=O)C2=NN(c3ccccc3)C(=O)CC2)cc1S(=O)(=O)N1CCCCC1	-1%	-2	?	6	-10	?
COC(=O)COc1ccc(/C=N/NC(=O)c2ccc(N(Cc3ccccc3)S(C)(=O)=O)cc2)cc1	3%	-75*	-25%	-79*	-95*	-29%
COc1cc(OC)cc(C(=O)NCc2cccnc2)c1	2%	6	27%	9	0	-6%
C[C@@H]1OC(OC2CC[C@@]3(C)C(CC[C@@]4(C)C3CC=C3C5CC(C)(C)CC[C@]5(C(=O)OC5OCC(O)[C@@H](O)[C@@H]5OC5O[C@@H](C)[C@H](O[C@H]6OC(CO)C(O)C(O)C6O)C(O)C5O)C(O)C[C@@]34C)C2(C)C)C(O)C(O)[C@H]1OC1OCC(O)C(O)[C@H]1O (stereo partly drawn)	.	.	15µM*	.	.	?
CCOC(=O)NC(=O)CSc1nc(C)cc(C(F)(F)F)c1C#N	0%	0	2%	-1	-10	-26%
CCN1CCN(c2ncc3c(n2)CC(c2cc(OC)c(OC)c(OC)c2)CC3=O)CC1 (stereo not drawn)	-4%	1	4.6µM*	5	26	3.3µM*
COC(=O)CNC(=O)C1(CC(C)C)C=CCN1C(C)=O (stereo not drawn)	6%	.	.	.	.	.
COc1ccc(C(CNC(=O)c2oc3ccc(Cl)cc3c2C)N2CCCCC2)cc1 (stereo not drawn)	7%	4	16µM*	.	0	23µM*
Cc1nn(C)cc1NC(=O)CC12CC3CC(CC(C3)C1)C2	-5%	-1	?	-8	17	?
CCCOC(=O)C1=C(C)N(C)C(=O)NC1c1cc2c(cc1[N+](=O)[O-])OCO2 (stereo not drawn)	-5%	-16	?	-8	6	?
Cc1ccc(C)c(NC(=O)C(Sc2nncn2C)c2ccccc2)c1 (stereo not drawn)	0%	6	2%	6	0	-8%
COc1ccccc1C(=O)COC(=O)C1CCN(S(=O)(=O)c2ccc(C)c(C)c2)CC1	-11%	3	8%	2	27	?
O=C(CCS(=O)(=O)c1ccc(Br)cc1)Nc1ccc(F)cc1F	-1%	.	?	.	.	-19%
COc1ccc(CNC(=O)CCn2ccc3cc(S(=O)(=O)N4CCCC4)ccc32)cc1	-13%	4	-10%	1	0	0%
COc1cc([C@@H]2CC=C(C(=O)O)[C@H](c3ccccc3F)N2S(=O)(=O)c2ccc(C)cc2)cc(OC)c1OC	-4%	3	17%	1	5	0%
CCN(CC)S(=O)(=O)c1cccc(NC(=O)c2cccc(S(=O)(=O)N3CCCC3)c2)c1	-2%[56.1 µM]	-13	?	4	-1	16µM*
Cc1nnc2nc(-c3ccccc3)nc(-c3ccccc3)n12	.	2	?	.	-8	15µM*
O=C(CCN1C(=O)/C(=C/c2ccccc2)SC1=S)NCCCN1CCOCC1	3%[0.0935 µM]	-6	?	-1	-59*	?
COc1ccc(/C=C/C=C2\N=C(SC)SC2=O)cc1	6%	-9	23µM*	1	-5	29µM*
COc1ccc(NC(=O)c2cc(-c3cc(F)ccc3OC)n[nH]2)cc1OC	.	-18	21µM*	-19	-5	23µM*
CC(C)CN(C(=O)Cn1ccccc1=O)C1CCS(=O)(=O)C1 (stereo not drawn)	0%	0	3%	2	-4	5%
COCCNc1nc2cc(-c3ccc(F)cc3)sc2c(=O)n1C	.	4	1%	1	8	-5%
CC(=O)N1CCCc2cc(S(=O)(=O)N3CCCC(C(=O)N4CCN(c5cc(C)ccc5C)CC4)C3)ccc21 (stereo not drawn)	13%	1	6.5µM*	17	-78*	6.5µM*
COc1ccc(C(C)=NOC(=O)c2c(-c3ccccc3Cl)noc2C)cc1CN1CCOCC1	.	-16	?	-2	?	7.3µM*
SMILES	TDP1 block	Six1-Eya2 inh	TDP1 cell CPT	CtBP-E1A blk	IL-1B inflam inh	DT40 TDP1 no CPT
CNC(=S)Nc1ccc2nc(C)c(C)nc2c1	-2%	-1	-15%	6	16	-7%
Cc1cc(NC(=O)NC(=O)c2ccccc2NC(=O)C(C)N)ccc1Oc1ncc(Br)cn1 (stereo not drawn)	.	-3	0.65µM*	2	-1	0.58µM*
Cc1cccc(C)c1Nc1nnc(SCC(=O)NCc2ccco2)s1	8%	-2	-29%	-4	21	-24%
CCCC(=O)Nc1ccc2nc(SCC(=O)Nc3ccc(N4CCOCC4)c(Cl)c3)sc2c1	4%	-8	-82%	-4	-50*	16µM*
COc1cccc(Cn2c3ccc(NC(=O)CCc4ccc(F)cc4)cc3c(=O)n2C)c1	.	0	4.6µM*	2	43	3.7µM*
Cc1ccc(C(=O)N/N=C(/CC(=O)c2cccs2)C(F)(F)F)cc1	7%	-28	7.3µM*	0	16	9.2µM*
CSc1cccc(CN2CCC(CO)(Cc3ccccc3)CC2)c1	6%	7	-5%	.	-18	?
O=C(CSc1ccc(F)cc1)Nc1ccc(N2CCOCC2)cc1	4%[56.1 µM]	-12	-3%	-28	-21	11%
O=C(N/N=C/C=C\c1ccccc1[N+](=O)[O-])c1cc(-c2ccc3ccccc3c2)n[nH]1	.	2	?	3	-1	18µM*
O=C(c1cc(C2CC2)on1)N1CCCC(N2CCN(c3cccc(C(F)(F)F)c3)CC2)C1 (stereo not drawn)	-23%	5	?	-7	-58*	?
CC(c1ccon1)N(C)Cc1cn(C)nc1-c1ccc2c(c1)OCCO2 (stereo not drawn)	.	8	11%	3	28	0%
COc1cccc(CNC(=O)CCS(=O)(=O)c2cccs2)c1	1%	-1	-2%	1	8	-5%
COc1ccc(S(=O)(=O)Nc2cccc(F)c2)cc1C	2%	8	-22%	-5	3	-17%
COCCN1CSC(=S)N(Cc2ccco2)C1	0%	-1	21µM*	-5	-2	4.6µM*
CCc1nc2ccccc2[nH]1	6%	7	-9%	6	-10	-2%
O=C(Cc1ccccc1)N1CCCC(c2nc(-c3ccc(S(=O)(=O)N4CCCC4)cc3)no2)C1 (stereo not drawn)	2%	-2	?	5	-72*	?
CCCn1c(N2CCN(CC(=O)c3c(C)n(C)c4ccccc34)CC2)nc2c1c(=O)[nH]c(=O)n2C	5%	4	?	-6	-69*	18µM*
O=C(NCCc1ccc2c(c1)OCCO2)c1cc(F)cc(F)c1	-3%	0	21µM*	0	4	16µM*
O=C(N/N=C/c1cccc([N+](=O)[O-])c1)c1cccc(Br)c1	-2%	-1	?	1	2	-16%
COc1cccc(CNc2nc3ccc(C)cc3n3cnnc23)c1	.	2	-13%	.	0	-14%
O=C(COC(=O)C1=NNC(=O)CC1)NCCc1ccccc1	.	6	-12%	-17	-5	-33%

Screens as filed in PubChem BioAssay.
